Measurements published in PubChem BioAssay (NCATS).
Records with an inconclusive call do not appear. Calls of active or inactive are those of the source. Calls follow the shape of the dose curve; as a rule, active = well fitted curve in the direction sought with a large enough effect; inconclusive = small, poorly fitted or top-dose-only effect, or another doubt; inactive = no such curve, though single readings can be large; an effect the other way counts as inactive or inconclusive. Where a SMILES comes first, the peptide text is derived from it. The star is where a group is joined. Cbz = O=C(OCc1ccccc1)*; CH2F = FC*

Experiments:
[1] = test system: CRL-7250; experiment: Cytotoxic Profiling of Annotated Libraries Using Quantitative High-Throughput Screening (AID 1296008); conditions: Five cell lines viability, CellTiter-Glo ATP luminescence, 48-72 h; max response: stronger effect = lower value; also: nearly all actives have a fitted effect of over 60% in size; as to max response: % is scaled to controls: 0 for no effect and ±100 for the full control effect
Summary of the method: (§1)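 Cytotoxicity was measured as CellTiter-Glo ATP luminescence, read after 10 min at room temperature. Compound treatment of the cells lasted 48 or 72 hr at 37 degrees Celsius in a qHTS format.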

[2] = test system: HEK293; experiment: as above; conditions: Five cell lines viability, CellTiter-Glo ATP luminescence, 48-72 h; max response: stronger effect = lower value
Summary of the method: as §1

[3] = test system: HaCat; experiment: as above; conditions: Five cell lines viability, CellTiter-Glo ATP luminescence, 48-72 h; max response: stronger effect = lower value
Summary of the method: as §1

[4] = test system: KB-3-1; experiment: as above; conditions: Five cell lines viability, CellTiter-Glo ATP luminescence, 48-72 h; max response: stronger effect = lower value
Summary of the method: as §1

[5] = test system: NIH3T3; experiment: as above; conditions: Five cell lines viability, CellTiter-Glo ATP luminescence, 48-72 h; max response: stronger effect = lower value
Summary of the method: as §1

[6] = test system: HACAT; experiment: qHTS assay to identify novel small-molecules to repurpose for Merkel cell carcinoma treatment (AID 1296009); conditions: MCC and control cell lines, CellTiter-Glo viability, 72 h; at 44.8 µM (top of the series) unless noted; also: nearly all actives have a fitted effect of over 60% in size
Summary of the method: (§2)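 Cell viability measured by CellTiter-Glo following 72 hr compound treatment at 37 degree celsius, with NPC and MIPE libraries tested in 8- and 11-point concentration series.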

[7] = test system: NIH3T3; experiment: as above; conditions: MCC and control cell lines, CellTiter-Glo viability, 72 h; at 44.8 µM (top of the series) unless noted
Summary of the method: as §2

[8] = test system: C33A; experiment: Primary qHTS to identify gynecologic anti-cancer compounds using libraries of approved drugs and bioactive compounds (AID 1345084); conditions: Gynecologic cancer cell panel viability, ATPlite luminescence, 48 h; series mostly up to 57.5 µM; also: % is scaled to controls: 0 for no effect and ±100 for the full control effect; nearly all actives have a fitted effect of over 55% in size
Summary of the method: (§3)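 In this quantitative HTS, cell killing is estimated from loss of ATP-dependent luciferase light. Cells see five compound concentrations over a 48 h exposure.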

[9] = test system: CAOV3; experiment: as above; conditions: Gynecologic cancer cell panel viability, ATPlite luminescence, 48 h; series mostly up to 57.5 µM
Summary of the method: as §3

[10] = test system: CASKI; experiment: as above; conditions: Gynecologic cancer cell panel viability, ATPlite luminescence, 48 h; series mostly up to 57.5 µM
Summary of the method: as §3

[11] = test system: Es-2; experiment: as above; conditions: Gynecologic cancer cell panel viability, ATPlite luminescence, 48 h; series mostly up to 57.5 µM
Summary of the method: as §3

[12] = test system: HeLa; experiment: as above; conditions: Gynecologic cancer cell panel viability, ATPlite luminescence, 48 h; series mostly up to 57.5 µM
Summary of the method: as §3

[13] = test system: Hek293T; experiment: as above; conditions: Gynecologic cancer cell panel viability, ATPlite luminescence, 48 h, control line for the selectivity index; series mostly up to 57.5 µM
Summary of the method: as §3

[14] = test system: JEG-3; experiment: as above; conditions: Gynecologic cancer cell panel viability, ATPlite luminescence, 48 h; series mostly up to 57.5 µM
Summary of the method: as §3

[15] = test system: OV90; experiment: as above; conditions: Gynecologic cancer cell panel viability, ATPlite luminescence, 48 h; series mostly up to 57.5 µM
Summary of the method: as §3

C[C@@H]1O[C@@H](O[C@H]2[C@H](O[C@H]3[C@H](O[C@H]4CC[C@@]5(C)C(CC[C@]6(C)C5CC=C5[C@@H]7CC(C)(C)C[C@@H](O)[C@]7(C)CC[C@]56C)[C@@]4(C)CO)O[C@H](C(=O)O)[C@@H](O)[C@@H]3O)O[C@H](CO)[C@H](O)[C@@H]2O)[C@H](O)[C@H](O)[C@H]1O (stereo not given in full)
inactive: max response [1] 3.95% | max response [2] -3.77% | outcome [3] | outcome [4] | outcome [5] | outcome [6] inactive [at 9.27 µM] | outcome [7] inactive [at 9.27 µM] | activity change, negative = cytotoxicity [8] -1.56% [at 11.6 µM] | activity change, negative = cytotoxicity [9] 6.93% [at 11.6 µM] | activity change, negative = cytotoxicity [10] 9.29% [at 11.6 µM] | activity change, negative = cytotoxicity [11] 0.369% [at 11.6 µM] | activity change, negative = cytotoxicity [12] 7.52% [at 11.6 µM] | activity change, negative = cytotoxicity [13] -1.54% [at 11.6 µM] | activity change, negative = cytotoxicity [14] 7.46% [at 11.6 µM] | activity change, negative = cytotoxicity [15] 7.08% [at 11.6 µM]

CC1CCC2(C(=O)O)CCC3(C)C(=CCC4C5(C)CCC(O)C(C)(C(=O)O)C5CCC43C)C2C1(C)O (stereo not given)
inactive: max response [1] -10.9% | max response [2] -11.5% | outcome [3] | max response [4] 3.72% | outcome [5] | outcome [6] inactive [at 17.4 µM] | outcome [7] inactive [at 17.4 µM] | Potency [8] | Potency [9] | outcome [10] | Potency [11] | Potency [12] | Potency [13] | Potency [14] | Potency [15]

COC(=O)CC[C@H](NC(=O)[C@H](CC(C)C)NC(=O)OCc1ccccc1)C(=O)N[C@@H](Cc1cnc[nH]1)C(=O)N[C@@H](CC(=O)OC)C(=O)CF (Cbz-LE(OMe)HD(OMe)-CH2F)
inactive: outcome [1] | max response [2] 2.63% | outcome [3] | outcome [4] | outcome [5] | outcome [6] inactive [at 9.27 µM] | outcome [7] inactive [at 9.27 µM] | activity change, negative = cytotoxicity [8] 16.8% [at 11.6 µM] | activity change, negative = cytotoxicity [9] 7.02% [at 11.6 µM] | activity change, negative = cytotoxicity [10] 26% [at 11.6 µM] | activity change, negative = cytotoxicity [11] 0.76% [at 11.6 µM] | activity change, negative = cytotoxicity [12] 6.25% [at 11.6 µM] | activity change, negative = cytotoxicity [13] 2.96% [at 11.6 µM] | activity change, negative = cytotoxicity [14] -14.9% [at 11.6 µM] | activity change, negative = cytotoxicity [15] 0.73% [at 11.6 µM]

Cc1oc2nc3c(c(NC(=O)CN4CCCC4=O)c2c1C)CCCC3
inactive: max response [1] 3.82% | max response [2] -1.01% | outcome [3] | max response [4] 8.69% | outcome [5] | outcome [6] | outcome [7] | Potency [8] | Potency [9] | outcome [10] | Potency [11] | Potency [12] | Potency [13] | Potency [14] | Potency [15]

C=C1C(O)C(OC(=O)c2ccccc2)C2C(C)(C(=O)O)CCCC2(C)C1CC/C(C)=C\CO (stereo not given)
inactive: max response [1] -4.65% | max response [2] -1.62% | outcome [3] | max response [4] 5.47% | outcome [5] | outcome [6] inactive [at 17.4 µM] | outcome [7] inactive [at 17.4 µM] | Potency [8] | Potency [9] | outcome [10] | Potency [11] | Potency [12] | Potency [13] | Potency [14] | Potency [15]

C/C=C/C=C/C(O)=C1/C(=O)[C@]2(C)C3/C(=C(O)/C=C/C=C/C)C(=O)C4(C)C1[C@]1(C)O[C@@]4(O)[C@@]3(C)O[C@@]12O
inactive: outcome [1] | max response [2] 2.27% | outcome [3] | max response [4] 0.929% | outcome [5] | outcome [6] inactive [at 17.4 µM] | outcome [7] inactive [at 17.4 µM] | Potency [8] | Potency [9] | outcome [10] | Potency [11] | Potency [12] | Potency [13] | Potency [14] | Potency [15]

C[C@@]12CC3(S(=O)(=O)O)OC(O1)[C@]1(COC(=O)c4ccccc4)[C@H]3C[C@]21O[C@@H]1O[C@H](CO)[C@@H](O)[C@H](O)[C@H]1O
inactive: max response [1] 2.31% | max response [2] 2.36% | outcome [3] | outcome [4] | outcome [5] | outcome [6] inactive [at 17.4 µM] | outcome [7] inactive [at 17.4 µM] | Potency [8] | Potency [9] | outcome [10] | Potency [11] | Potency [12] | Potency [13] | Potency [14] | Potency [15]

COc1cc(-c2ccc(O)cc2)c(OC)c(O)c1C1=CC(=O)OC1CC(=O)O (stereo not given)
inactive: max response [1] 2.67% | max response [2] 1.87% | outcome [3] | max response [4] -5.37% | outcome [5] | outcome [6] | outcome [7] | Potency [8] | Potency [9] | outcome [10] | Potency [11] | Potency [12] | Potency [13] | Potency [14] | Potency [15]

COCCCc1sc(-c2ccccc2)nc1C(=O)Nc1ccccc1-c1nc2cc(CN3CCCC3)cnc2s1
inactive: outcome [1] | max response [2] -7.81% | outcome [3] | outcome [4] | outcome [5] | outcome [6] inactive [at 17.4 µM] | outcome [7] inactive [at 17.4 µM] | Potency [8] | Potency [9] | outcome [10] | Potency [11] | Potency [12] | Potency [13] | Potency [14] | Potency [15]

CCC1=C(C)C(=O)C(C)CC12C(=O)CCC2C(=O)O (stereo not given)
inactive: max response [1] -4.23% | max response [2] -5.13% | outcome [3] | max response [4] 0.468% | outcome [5] | outcome [6] | outcome [7] | Potency [8] | Potency [9] | outcome [10] | Potency [11] | Potency [12] | Potency [13] | Potency [14] | Potency [15]
